{"source": "PubChem BioAssay (NCI)", "note": "About 83,000 compounds went through this panel and 20% of them were active in at least one assay; those are over-represented in the sample as a whole.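 Results are percent growth after 48 hours of single-concentration exposure. 100 means growth as in untreated cells, lower positive values show inhibition; negative values down to -100 show cell death.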 Active and inactive are the calls of the source. The calls were made as follows: active = growth percent below 10; inactive = the rest.", "data": [{"system": "EKVX NSCLC", "assay": "NCI-60 one-dose screen, 48 h (100 = growth as untreated, 0 = no growth, -100 = all killed)", "conditions": "10 µM unless noted", "values": [{"compound": "COc1ccc2c(CCCCC(c3ccccc3)c3ccccc3)c3[n+](cc2c1OC)CCc1cc2c(cc1-3)OCO2", "growth": "-31.8% (active)"}, {"compound": "CCN1CCN(c2cc(C)nc(N(CCCNc3ccnc4cc(Cl)ccc34)Cc3ccc4c(c3)OCO4)n2)CC1", "growth": "42.3% (inactive)"}, {"compound": "O=C(Nc1ccc(C(=O)Nc2ccc(C3=NCCCN3)cc2)cc1)Nc1ccc(C2=NCCCN2)cc1", "growth": "61.4% (inactive)"}, {"compound": "CCOC(=O)C1=C(C)N=C2Sc3cc(OC(F)(F)F)ccc3N2[C@H]1c1ccccn1", "growth": "26.8% (inactive)"}, {"compound": "Nc1c2c(c(O)c3c1=C(CO)C=N3)=NCCS2", "growth": "-63.8% (active)"}, {"compound": "C[C@@H](C[C@H](CCO)c1cc(C(F)(F)F)cc(C(F)(F)F)c1)c1ccc2ccccc2c1", "growth": "81.3% (inactive)"}, {"compound": "CN(N)c1nc2sc3c(c2c(=O)[nH]1)CCCC3", "growth": "86.6% (inactive)"}, {"compound": "Cc1cc(N(CCNc2ccnc3cc(Cl)ccc23)Cc2ccc3c(c2)OCO3)nc(N2CCN(C)CC2)n1", "growth": "73.4% (inactive)"}, {"compound": "C[N+](C)(CCOC(c1ccccc1)c1ccccc1)CC(=O)OCc1ccccc1", "growth": "101% (inactive)"}, {"compound": "CC1(/C=N/NC(N)=S)NC(=O)NC1=O", "note": "(stereo not drawn)", "growth": "99.1% (inactive)"}, {"compound": "[2H]C1([2H])[C@H](C)O[C@H](C)C([2H])([2H])N1c1ccc(NC(=O)c2cccc(-c3ccc(OC(F)(F)F)cc3)c2C)cn1", "growth": "61.4% (inactive)"}, {"compound": "N#Cc1cc2[nH]c3ccc(OC(F)(F)F)cc3c2oc1=O", "growth": "76.1% (inactive)"}, {"compound": "COc1ccc2c(c1OC)C(=O)O[C@@H]2[C@H]1c2c(c(C#CC#Cc3ccc(F)c(F)c3)c3c(c2OC)OCO3)CCN1C", "growth": "90.3% (inactive)"}, {"compound": "CCC1(/C=N/NC(N)=S)NC(=O)NC1=O", "note": "(stereo not drawn)", "growth": "104% (inactive)"}, {"compound": "CC(C)C1CCC(C)C(C2(C#N)C(N)=NC(N)=C2C#N)C1=O", "note": "(stereo not drawn)", "growth": "94.4% (inactive)"}, {"compound": "NC(=O)c1n[nH]n2c1nc(=O)c1c3c(sc12)CCCC3", "growth": "101% (inactive)"}, {"compound": "CCOC(=O)C1=C(C)NC(=O)NC1c1cc(=O)oc2ccc(C)cc12", "note": "(stereo not drawn)", "growth": "95.2% (inactive)"}, {"compound": "C=CC(=O)N(C)[C@H]1C[C@H]2OC(C)(C1OC)n1c3ccccc3c3c4c(c5c6ccccc6n2c5c31)C(=O)NC4", "note": "(stereo partly drawn)", "growth": "17.9% (inactive)"}, {"compound": "Cc1cc2c(-c3nc4ccccn4c3Nc3cccc4ccccc34)c(O)c(O)cc2c(O)c1-c1c(C)cc2c(-c3nc4ccccn4c3Nc3cccc4ccccc34)c(O)c(O)cc2c1O", "growth": "51.4% (inactive)"}, {"compound": "N#CC1(C#N)C(c2cccs2)NC(c2cccs2)C1(C#N)C#N", "note": "(stereo not drawn)", "growth": "94% (inactive)"}, {"compound": "CC1CCC(n2cnc3c(Cl)ncnc32)O1", "note": "(stereo not drawn)", "growth": "94.5% (inactive)"}, {"compound": "Oc1ccc(/C=N/Nc2nnc(N/N=C/c3ccc(O)cc3O)c3ccccc23)c(O)c1", "growth": "-18.4% (active)"}, {"compound": "CCc1ccc(/C=C/c2ccc(O)c3ncccc23)[n+](C)c1", "growth": "47% (inactive)"}, {"compound": "COc1ccc(OC)c(NC2=C(SCCc3ccccc3)C(=O)c3ccccc3C2=O)c1", "growth": "77.3% (inactive)"}, {"compound": "CCN1/C(=C/C=C/c2n(-c3ccccc3)c3ccc(-c4nc5ccccc5s4)cc3[n+]2CC)N(c2ccccc2)c2ccc(-c3nc4ccccc4s3)cc21", "growth": "9.19% (active)"}, {"compound": "COC(=O)c1[nH]cnc1/N=N/N(C)CCO", "growth": "97.9% (inactive)"}, {"compound": "O=C1CC(c2ccc(Cl)cc2)c2ncn(-c3cccc(Cl)c3)c2N1", "note": "(stereo not drawn)", "growth": "73.5% (inactive)"}, {"compound": "COC(=O)CC[C@@H](C)[C@H]1CC[C@H]2C3CC[C@@H]4C[C@@H]5CC[C@]4(C)[C@@]3(O5)[C@H](Br)[C@@H](Br)[C@]12C", "note": "(stereo partly drawn)", "growth": "84.8% (inactive)"}, {"compound": "CC(=O)OCCC/C(=C\\c1ccc2ccccc2c1)[N+](=O)[O-]", "growth": "42.1% (inactive)"}, {"compound": "COc1cc(-c2cc(-c3ccc(Nc4ccnc5cc(Cl)ccc45)cc3)nc(N3CCOCC3)n2)cc(OC)c1OC", "growth": "30.9% (inactive)"}, {"compound": "CCOC(=O)Sc1ncnc2nc[nH]c12", "growth": "97.9% (inactive)"}, {"compound": "COc1cc2c3c(c1)nc(C)n3CCC2", "growth": "95.5% (inactive)"}, {"compound": "CCCCCCCC(=O)SCC/C=C/[C@@H]1CC(=O)NCc2cccc(n2)C2=N[C@@](C)(CS2)C(=O)N[C@@H](C(C)C)C(=O)N1", "growth": "51.3% (inactive)"}, {"compound": "COc1ccc2c(CCc3ccc(Cl)cc3)c3[n+](cc2c1OC)CCc1cc2c(cc1-3)OCO2", "growth": "69.9% (inactive)"}, {"compound": "CC(=O)C(C(C)=O)C(c1ccccc1)C(C(C)=O)C(C)=O", "growth": "96.9% (inactive)"}, {"compound": "Cc1ccc(NC(=O)NC(=O)CSc2nc3ccccc3nc2C)cc1", "growth": "59.6% (inactive)"}, {"compound": "Cc1cc(N(CCNc2ccnc3cc(Cl)ccc23)Cc2ccc3c(c2)OCO3)nc(N2CCCC2)n1", "growth": "35.8% (inactive)"}, {"compound": "O=C(Nc1ccc(C2=NCCCN2)cc1)c1ccc(C(=O)Nc2ccc(C3=NCCCN3)cc2)nc1", "growth": "96% (inactive)"}, {"compound": "COC(=O)C1=C(C(=O)OC)C23C=C(C)C1C2=C(C)C1(CC1)[C@@](C)(O)C3=O", "note": "(stereo partly drawn)", "growth": "-6% (active)"}]}, {"system": "SN12C renal", "assay": "NCI-60 one-dose screen, 48 h (100 = growth as untreated, 0 = no growth, -100 = all killed)", "conditions": "10 µM unless noted", "values": [{"compound": "COc1ccc2c(CCCCC(c3ccccc3)c3ccccc3)c3[n+](cc2c1OC)CCc1cc2c(cc1-3)OCO2", "growth": "-77.7% (active)"}, {"compound": "CCN1CCN(c2cc(C)nc(N(CCCNc3ccnc4cc(Cl)ccc34)Cc3ccc4c(c3)OCO4)n2)CC1", "growth": "34.6% (inactive)"}, {"compound": "O=C(Nc1ccc(C(=O)Nc2ccc(C3=NCCCN3)cc2)cc1)Nc1ccc(C2=NCCCN2)cc1", "growth": "91.6% (inactive)"}, {"compound": "CCOC(=O)C1=C(C)N=C2Sc3cc(OC(F)(F)F)ccc3N2[C@H]1c1ccccn1", "growth": "47.4% (inactive)"}, {"compound": "Nc1c2c(c(O)c3c1=C(CO)C=N3)=NCCS2", "growth": "-63.4% (active)"}, {"compound": "C[C@@H](C[C@H](CCO)c1cc(C(F)(F)F)cc(C(F)(F)F)c1)c1ccc2ccccc2c1", "growth": "96.4% (inactive)"}, {"compound": "CN(N)c1nc2sc3c(c2c(=O)[nH]1)CCCC3", "growth": "104% (inactive)"}, {"compound": "Cc1cc(N(CCNc2ccnc3cc(Cl)ccc23)Cc2ccc3c(c2)OCO3)nc(N2CCN(C)CC2)n1", "growth": "60.7% (inactive)"}, {"compound": "C[N+](C)(CCOC(c1ccccc1)c1ccccc1)CC(=O)OCc1ccccc1", "growth": "105% (inactive)"}, {"compound": "CC1(/C=N/NC(N)=S)NC(=O)NC1=O", "note": "(stereo not drawn)", "growth": "95.5% (inactive)"}, {"compound": "[2H]C1([2H])[C@H](C)O[C@H](C)C([2H])([2H])N1c1ccc(NC(=O)c2cccc(-c3ccc(OC(F)(F)F)cc3)c2C)cn1", "growth": "56.6% (inactive)"}, {"compound": "N#Cc1cc2[nH]c3ccc(OC(F)(F)F)cc3c2oc1=O", "growth": "95.9% (inactive)"}, {"compound": "COc1ccc2c(c1OC)C(=O)O[C@@H]2[C@H]1c2c(c(C#CC#Cc3ccc(F)c(F)c3)c3c(c2OC)OCO3)CCN1C", "growth": "100% (inactive)"}, {"compound": "CCC1(/C=N/NC(N)=S)NC(=O)NC1=O", "note": "(stereo not drawn)", "growth": "95.6% (inactive)"}, {"compound": "CC(C)C1CCC(C)C(C2(C#N)C(N)=NC(N)=C2C#N)C1=O", "note": "(stereo not drawn)", "growth": "100% (inactive)"}, {"compound": "NC(=O)c1n[nH]n2c1nc(=O)c1c3c(sc12)CCCC3", "growth": "101% (inactive)"}, {"compound": "CCOC(=O)C1=C(C)NC(=O)NC1c1cc(=O)oc2ccc(C)cc12", "note": "(stereo not drawn)", "growth": "101% (inactive)"}, {"compound": "C=CC(=O)N(C)[C@H]1C[C@H]2OC(C)(C1OC)n1c3ccccc3c3c4c(c5c6ccccc6n2c5c31)C(=O)NC4", "note": "(stereo partly drawn)", "growth": "6.85% (active)"}, {"compound": "Cc1cc2c(-c3nc4ccccn4c3Nc3cccc4ccccc34)c(O)c(O)cc2c(O)c1-c1c(C)cc2c(-c3nc4ccccn4c3Nc3cccc4ccccc34)c(O)c(O)cc2c1O", "growth": "16.7% (inactive)"}, {"compound": "N#CC1(C#N)C(c2cccs2)NC(c2cccs2)C1(C#N)C#N", "note": "(stereo not drawn)", "growth": "105% (inactive)"}, {"compound": "CC1CCC(n2cnc3c(Cl)ncnc32)O1", "note": "(stereo not drawn)", "growth": "110% (inactive)"}, {"compound": "Oc1ccc(/C=N/Nc2nnc(N/N=C/c3ccc(O)cc3O)c3ccccc23)c(O)c1", "growth": "-28% (active)"}, {"compound": "CCc1ccc(/C=C/c2ccc(O)c3ncccc23)[n+](C)c1", "growth": "31.4% (inactive)"}, {"compound": "COc1ccc(OC)c(NC2=C(SCCc3ccccc3)C(=O)c3ccccc3C2=O)c1", "growth": "91.2% (inactive)"}, {"compound": "CCN1/C(=C/C=C/c2n(-c3ccccc3)c3ccc(-c4nc5ccccc5s4)cc3[n+]2CC)N(c2ccccc2)c2ccc(-c3nc4ccccc4s3)cc21", "growth": "-2.95% (active)"}, {"compound": "COC(=O)c1[nH]cnc1/N=N/N(C)CCO", "growth": "102% (inactive)"}, {"compound": "O=C1CC(c2ccc(Cl)cc2)c2ncn(-c3cccc(Cl)c3)c2N1", "note": "(stereo not drawn)", "growth": "56.1% (inactive)"}, {"compound": "COC(=O)CC[C@@H](C)[C@H]1CC[C@H]2C3CC[C@@H]4C[C@@H]5CC[C@]4(C)[C@@]3(O5)[C@H](Br)[C@@H](Br)[C@]12C", "note": "(stereo partly drawn)", "growth": "98.1% (inactive)"}, {"compound": "CC(=O)OCCC/C(=C\\c1ccc2ccccc2c1)[N+](=O)[O-]", "growth": "-66.4% (active)"}, {"compound": "COc1cc(-c2cc(-c3ccc(Nc4ccnc5cc(Cl)ccc45)cc3)nc(N3CCOCC3)n2)cc(OC)c1OC", "growth": "-11.9% (active)"}, {"compound": "CCOC(=O)Sc1ncnc2nc[nH]c12", "growth": "82.4% (inactive)"}, {"compound": "COc1cc2c3c(c1)nc(C)n3CCC2", "growth": "99.6% (inactive)"}, {"compound": "CCCCCCCC(=O)SCC/C=C/[C@@H]1CC(=O)NCc2cccc(n2)C2=N[C@@](C)(CS2)C(=O)N[C@@H](C(C)C)C(=O)N1", "growth": "55.7% (inactive)"}, {"compound": "COc1ccc2c(CCc3ccc(Cl)cc3)c3[n+](cc2c1OC)CCc1cc2c(cc1-3)OCO2", "growth": "21.9% (inactive)"}, {"compound": "CC(=O)C(C(C)=O)C(c1ccccc1)C(C(C)=O)C(C)=O", "growth": "98.9% (inactive)"}, {"compound": "Cc1ccc(NC(=O)NC(=O)CSc2nc3ccccc3nc2C)cc1", "growth": "73.7% (inactive)"}, {"compound": "Cc1cc(N(CCNc2ccnc3cc(Cl)ccc23)Cc2ccc3c(c2)OCO3)nc(N2CCCC2)n1", "growth": "27.9% (inactive)"}, {"compound": "O=C(Nc1ccc(C2=NCCCN2)cc1)c1ccc(C(=O)Nc2ccc(C3=NCCCN3)cc2)nc1", "growth": "99.8% (inactive)"}, {"compound": "COC(=O)C1=C(C(=O)OC)C23C=C(C)C1C2=C(C)C1(CC1)[C@@](C)(O)C3=O", "note": "(stereo partly drawn)", "growth": "9.49% (active)"}]}]}
